A short description of assay [1]: Quantitative High-Throughput drug screen in 47 multiple myeloma cell lines against the NCATS MIPE library collection: NCIH929_DSMZ cell viability assay (AID 1918978). Note: nearly all actives have a fitted effect of over 35% in size. The method in brief: (§1)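 ATP-based luminescence (CellTiter-Glo, 5 min RT incubation) quantified surviving cells following two days' treatment with MIPE 4.0 agents at 37 °C, 5% CO2.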
A short description of assay [2]: Quantitative High-Throughput drug screen in 47 multiple myeloma cell lines against the NCATS MIPE library collection: OCIMY1_PLB cell viability assay (AID 1918979). For viability: series mostly up to about 46 µM. Note: nearly all actives have a fitted effect of over 35% in size. The method in brief:
as §1

Assay [3] can be described thus: Quantitative High-Throughput drug screen in 47 multiple myeloma cell lines against the NCATS MIPE library collection: MM1S_ATCC cell viability assay (AID 1918980). Note: nearly all actives have a fitted effect of over 45% in size. The method in brief:
as §1

Assay [4] can be described thus: Quantitative High-Throughput drug screen in 47 multiple myeloma cell lines against the NCATS MIPE library collection: MM1R_ATCC cell viability assay (AID 1918981). Note: nearly all actives have a fitted effect of over 35% in size. An outline of the steps:
as §1

Assay [5] can be described thus: Quantitative High-Throughput drug screen in 47 multiple myeloma cell lines against the NCATS MIPE library collection: LP1_DSMZ cell viability assay (AID 1918982). Note: nearly all actives have a fitted effect of over 35% in size. The method in brief: as §1
Assay [6] can be described thus: Quantitative High-Throughput drug screen in 47 multiple myeloma cell lines against the NCATS MIPE library collection: L363_DSMZ cell viability assay (AID 1918984). Note: nearly all actives have a fitted effect of over 40% in size. An outline of the steps:
as §1

The nature of assay [7]: Quantitative High-Throughput drug screen in 47 multiple myeloma cell lines against the NCATS MIPE library collection: KMS34_JCRB cell viability assay (AID 1918985). Note: nearly all actives have a fitted effect of over 40% in size. An outline of the steps: as §1
Assay [8] can be described thus: Quantitative High-Throughput drug screen in 47 multiple myeloma cell lines against the NCATS MIPE library collection: KMS28PE_JCRB cell viability assay (AID 1918983). Note: nearly all actives have a fitted effect of over 35% in size. The method in brief:
as §1

Results filed as inconclusive are left out. Active and inactive are the calls of the source. Calls come from the whole dose curve; as a rule, active = well fitted curve in the direction sought with a large enough effect; inconclusive = small, poorly fitted or top-dose-only effect, or another doubt; inactive = no such curve, though single readings can be large; an effect the other way counts as inactive or inconclusive.
Potency is the fitted concentration of half-maximal effect.

Consider `O=c1ccn([C@@H]2O[C@H](CO)[C@H](O)[C@H]2O)c(=O)[nH]1`, for which the Potency in assay [1] is 7.43 µM (active); in assay [3], 23.5 µM (active); in assay [5] it was 14.8 µM (active). Further, the Potency entry in assay [2] and in assay [4] was “inactive” each time.

For the compound `CO[C@@H](C(=O)N1Cc2[nH]nc(NC(=O)c3ccc(N4CCN(C)CC4)cc3)c2C1)c1ccccc1`, the Potency was 11.8 µM (active) in assay [1], 20.9 µM (active) in assay [3], 20.9 µM (active) in assay [4] and 18.7 µM (active) in assay [6]. In addition, the Potency result in assay [2] was “inactive”.

Consider `COc1ccc2c(Oc3ccc(NC(=O)c4c(C)n(CC(C)(C)O)n(-c5ccccc5)c4=O)nc3)ccnc2c1`, for which the Potency result in assay [1], in assay [2], in assay [4], in assay [5] and in assay [7] was “inactive” throughout.

With `O=C1C(Cl)=C(NCCN2CCOCC2)C(=O)c2ncccc21`, the Potency in assay [1] is 7.43 µM (active); in assay [2] it was 6.62 µM (active); in assay [3] it was 3.32 µM (active); in assay [4] it was 3.32 µM (active); in assay [5], 8.33 µM (active); in assay [6], 3.72 µM (active). Also, the Potency in assay [7] is 4.18 µM (active).

Consider `O=C(CCCCCCC(=O)Nc1ccccc1)NO`, for which the Potency in assay [1] is 2.64 µM (active); in assay [2], 5.9 µM (active); in assay [3], 2.96 µM (active); in assay [4], 2.09 µM (active); in assay [8], 3.72 µM (active); in assay [6], 1.87 µM (active). The Potency in assay [7] is 1.87 µM (active).

As for `O=c1c(-c2ccc(O)cc2)coc2cc(OC3O[C@H](CO)[C@H](O)[C@H](O)[C@H]3O)cc(O)c12` (some centres not stated), the Potency in assay [1] is 2.09 µM (active); in assay [3], 4.18 µM (active); in assay [4] it was 16.6 µM (active). The Potency entry in assay [2] is “inactive”.

As for `COc1ccc2c3c1OC1C[C@@H](O)C=C[C@@]31CCN(C)C2` (some centres not stated), the Potency in assay [1] was 16.6 µM (active); in assay [3], 20.9 µM (active). For the same compound, the Potency result in assay [2], in assay [4], in assay [5], in assay [8] and in assay [7] was “inactive” each time.

For `COc1ccc2c(Oc3ccc(NC(=O)c4c(C)n(CC(C)(C)O)n(-c5ccccc5)c4=O)cc3F)ccnc2c1`, the Potency in assay [1] was 20.9 µM (active).

For the compound `COc1ccc(-c2oc3c(CC=C(C)C)c(OC4O[C@H](CO)[C@@H](O)[C@H](O)[C@@H]4O)cc(O)c3c(=O)c2OC2O[C@@H](C)[C@H](O)[C@@H](O)[C@@H]2O)cc1` (some centres not stated), the Potency is 29.6 µM (active) in assay [1]; 23.5 µM (active) in assay [2]; 20.9 µM (active) in assay [3]; 20.9 µM (active) in assay [4]; 20.9 µM (active) in assay [5]; 13.2 µM (active) in assay [6].

With `CC(C)(C)COc1ccc(-n2cc(C(=O)O)cn2)cc1C#N`, the Potency entry in assay [1], in assay [2], in assay [4], in assay [5], in assay [8] and in assay [6] was “inactive” in each case. Moreover, in assay [7], the Potency entry was “inactive”.

Take `C[C@]12CC[C@@H]3c4ccc(O)cc4CC[C@H]3[C@H]1C[C@@H](O)[C@H]2O`: the Potency result in assay [1], in assay [2], in assay [4], in assay [5] and in assay [7] was “inactive” throughout.

For `Cc1nc(N)sc1-c1ccnc(Nc2ccc(N3CCOCC3)cc2)n1`, the Potency was 7.43 µM (active) in assay [1]; 16.6 µM (active) in assay [2]; 18.7 µM (active) in assay [3]; 10.5 µM (active) in assay [4]; 20.9 µM (active) in assay [5]; 16.6 µM (active) in assay [8]. Moreover, the Potency in assay [6] is 2.96 µM (active); in assay [7], 1.05 µM (active).

`CN(C)Cc1cccc(N=C(c2ccccc2)c2c(O)[nH]c3cc(C(=O)N(C)C)ccc23)c1`: the Potency was 18.7 µM (active) in assay [1]; 16.6 µM (active) in assay [3]; 4.69 µM (active) in assay [4]; 18.7 µM (active) in assay [8]; 8.33 µM (active) in assay [6]. For the same compound, the Potency entry in assay [2] was “inactive”.

Take `C[C@]12CC[C@@H]3c4ccc(O)cc4C[C@@H](CCCCCCCCCS(=O)CCCC(F)(F)C(F)(F)F)[C@H]3[C@H]1CC[C@H]2O` (some centres not stated): the Potency in assay [1] is 0.0187 µM (active); in assay [3], 2.96 µM (active); in assay [5], 11.8 µM (active). Besides, the Potency entry in assay [2] and in assay [6] was “inactive” throughout.

Turning to `COc1ccc(Cc2ccc(NC(N)=O)cc2)cc1-c1cccc(Cl)c1`, the Potency in assay [1] was 16.6 µM (active). In assay [2], the Potency result was “inactive”.

On to `CN1C[C@H]2c3ccccc3Oc3ccc(Cl)cc3[C@@H]2C1`, for which the Potency entry in assay [1], in assay [2], in assay [3], in assay [4] and in assay [5] was “inactive” throughout.

As for `O=C(NC1CCOCC1)c1ccc(-c2cc(-c3cn[nH]c3-c3ccccn3)ccn2)cc1`, the Potency entry in assay [1] and in assay [2] was “inactive” each time. Also, the Potency in assay [4] and in assay [5] was 14.8 µM (active) in each case.

Take `O=C(OCC#CCSc1nnc(-c2cccc3ccccc23)o1)c1cc2ccccc2s1`: the Potency result in assay [1], in assay [2], in assay [3], in assay [5], in assay [8] and in assay [6] was “inactive” throughout.

As for `Nc1ncnc2c1ncn2[C@@H]1O[C@@H](CO)[C@H](O)[C@H]1O`, the Potency result in assay [1], in assay [2], in assay [3] and in assay [5] was “inactive” throughout.

For the compound `CCC(CC)[C@H](NC(C)=O)[C@@H]1[C@H](O)[C@@H](C(=O)O)C[C@@H]1N=C(N)N`, the Potency entry in assay [1], in assay [2], in assay [3], in assay [5] and in assay [6] was “inactive” in each case.

Consider `O=c1cc(-c2cccc3c2Sc2ccccc2S3)oc(N2CCOCC2)c1`, for which the Potency in assay [1] was 18.7 µM (active); in assay [3], 18.7 µM (active); in assay [4] it was 23.5 µM (active). Besides, the Potency entry in assay [2] is “inactive”.

Consider `Cc1ccc(Nc2cc(-c3cccc(N4C(=O)c5ccccc5C4=O)c3)ncn2)cc1NS(C)(=O)=O`, for which the Potency in assay [1] is 3.32 µM (active); in assay [3], 20.9 µM (active); in assay [4], 23.5 µM (active); in assay [5] it was 26.4 µM (active); in assay [6] it was 18.7 µM (active). Further, the Potency entry in assay [2] is “inactive”.

Take `NC[C@@H]1O[C@@H](O[C@H]2[C@@H](O)[C@H](O[C@@H]3[C@@H](O)[C@@H](N)C[C@H](N)[C@H]3O[C@H]3O[C@H](CN)[C@@H](O)[C@@H](O)[C@H]3N)O[C@H]2CO)[C@H](N)[C@@H](O)[C@@H]1O`: the Potency entry in assay [1], in assay [2], in assay [4], in assay [5] and in assay [6] was “inactive” throughout.

Turning to `O=c1c(O)c(-c2ccc(O)cc2)oc2cc(O)cc(O)c12`, the results for the Potency in assay [1] and in assay [3] were 9.35 µM (active) and 18.7 µM (active), respectively. Also, the Potency entry in assay [2] is “inactive”.

These data come from PubChem BioAssay (NCATS).
